{"source": "the supplement of paper PMC6555819", "data": [{"system": "PPARg:RXRa DBDmut IVT, anti-RXR (DBD mutation: RXRa K156A/R161A, NR concentration 270 nM, RXRa partner concentration 90 nM)", "experiment": "PBM binding z-score (relative to random genomic background probes); higher = stronger binding; sequences stand for … in GC…GCGATTGACAGCGTAGAATGAAGG", "summary_of_the_method": "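Antibodies against each partner of ligand-free nuclear receptor dimers (one per run) detected binding on custom Agilent 4×180K protein-binding microarrays after 1 h incubation. The double-stranded probes had 34-nt variable regions carrying direct-repeat seeds, single-nucleotide variants, half-site ablations and random human genomic background sequences. Binding z-scores, from regression-normalized fluorescence, use the random background probes as reference.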", "values": [{"sequence": "TCATATAGGTAACCAGGTGAAAGTCCGTAAGTTA", "PBM binding z-score": 5.2}, {"sequence": "TGAATGAGGCTATAAGATCAGGGAACGTTGCAAA", "PBM binding z-score": -0.531}, {"sequence": "CCGACTGGGCCAAGGTTACCATAACGCACAGCCA", "PBM binding z-score": 1.61}, {"sequence": "AGAATGAGGTTATTAAGGTCAGGGAATTGCGGTC", "PBM binding z-score": 4.18}, {"sequence": "CCTTACGAGTCACGAGGTTATAGCACGACGAGCG", "PBM binding z-score": 0.274}, {"sequence": "GCTATTAGTTGAAAGGGCCACCGAATGATTCTCG", "PBM binding z-score": 0.635}, {"sequence": "GCTATTAGTTGAAAGGGCAACCGCATGATTCTCG", "PBM binding z-score": 0.567}, {"sequence": "CCTGCTTGGTCATGGTCAGCTAATCTACAGTATG", "PBM binding z-score": 0.417}, {"sequence": "CAAACTAGGTCACAGAGTTCAAAGTCCGTGCGTA", "PBM binding z-score": 8.6}, {"sequence": "CGTCAAAGTTCACGGTAACGTAACAGAAAGCAGC", "PBM binding z-score": 0.827}, {"sequence": "ATCTCTAGGTAAAGATAATTCAGTGAATGCAAAT", "PBM binding z-score": 2.32}, {"sequence": "GGAACAAGGGCATTCGAGTTGATAGCATGGCGAT", "PBM binding z-score": 2.21}, {"sequence": "CCTACTGGGGCATAAGGTTACCATAAGCCAGCCC", "PBM binding z-score": 4.53}, {"sequence": "GATACAGGGTCAAGGCCAGAGCACGCGTATTGAT", "PBM binding z-score": 2.49}, {"sequence": "CCTAGTTGGTCAAGGTCACTCACGCTATAGGTAC", "PBM binding z-score": 2.34}, {"sequence": "TAGCCTGGGTCATTGGGCCAGTATAGTACGCATC", "PBM binding z-score": 1.27}, {"sequence": "ATCTCTAGTTAAAAGTTCAGTGAATCCCGAGGAT", "PBM binding z-score": 0.0721}, {"sequence": "TCTGCTAGGTCAGTGGGTCAGCTAACGAGCTGCC", "PBM binding z-score": 4.42}, {"sequence": "CCTTACGGGTCACGAGGTTTTAGCACGACGAGCG", "PBM binding z-score": 4.32}, {"sequence": "GCTTACGGGTCAAAGGCTATAGCATGAATAGAAT", "PBM binding z-score": 3.78}, {"sequence": "AGAATGAGGTTATTAAGTTCAGGGAATTGCGGTC", "PBM binding z-score": 2.87}, {"sequence": "ACAGACAGGTGATGAAGGTAACTCCGGCTATCAT", "PBM binding z-score": 0.0958}, {"sequence": "ATCTCTAGGTAACAAGTTCAGTGAAAGAGAGGAC", "PBM binding z-score": 3.46}, {"sequence": "CGTCCAAGGTCAAACGTCAGTGAAGAGATGACGG", "PBM binding z-score": 4.12}, {"sequence": "AGTCACAGTTCAGGACGAGGTAACGTAAAGCACG", "PBM binding z-score": -0.095}, {"sequence": "ACAGACAGGTGAGTGAAGGTAGCTCAGCTGGACG", "PBM binding z-score": 0.722}, {"sequence": "TTACCAAGGTGAAAGGTCGTTGGTGCACGCCTTG", "PBM binding z-score": 3.18}, {"sequence": "GCTGCTAGGTCAACTCATGGTCAGCTAAAGCTCG", "PBM binding z-score": 4.52}, {"sequence": "CGCACTAGGTCAAGGACAGTGAATCTCCGCACGC", "PBM binding z-score": 8.02}, {"sequence": "CCAACTAGGTCATCCAGGACAGTGAATACATTGA", "PBM binding z-score": 7.67}, {"sequence": "GCATATAGGTAGTACAAGGTGAAAGTCCGATTGT", "PBM binding z-score": 0.709}, {"sequence": "GTGCCAAGGTGAATAGGTCGTTGATGAGTAGGCG", "PBM binding z-score": 2.01}, {"sequence": "CGTCCAAGGTCAATGCTATGTCAGTGAAAGCATT", "PBM binding z-score": 2.87}, {"sequence": "CGTCCAAGGTCTATGCTAGGTCAGTGAAAGCATT", "PBM binding z-score": 0.0727}, {"sequence": "CGAACGAGGGCATGAGTTGATAGAAAATGCCGAT", "PBM binding z-score": 2.74}, {"sequence": "CGTCCAAGGTGAAAGGTCAGTGAAGAGATGACGG", "PBM binding z-score": 2.98}, {"sequence": "CAAACTATGTCACAGAGGTCAAAGTCCGTGCGTA", "PBM binding z-score": 5.08}, {"sequence": "TCTTGAAGATCAAAGGTTAAGAAAGCCGAAGCCT", "PBM binding z-score": 1.75}, {"sequence": "TTACCAAGGTGATAGGTCGTTGATGCACGCCTTG", "PBM binding z-score": 1.07}, {"sequence": "TCTGCTTGGTCAGTTGGTCAGCTAACGAGCTGCC", "PBM binding z-score": 0.546}]}]}
